In PubChem BioAssay (NCI):
Values joined by “and” are separate entries in the source; they are usually repeats but may differ in a detail not shown here. Equal values may be shown once. This is part of a sample that, as a whole, favours compounds with a hit. Of some 83,000 tested, about 20% had one in any assay.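 Each cell line was grown in a 96-well plate and treated with one concentration of compound for 48 hours. Values below 10 were considered active.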 Values without a mark were called inactive. Active and inactive are the calls of the source.

Tested on: MDA-MB-468 breast
Assay: NCI-60 one-dose screen, 48 h (100 = growth as untreated, 0 = no growth, -100 = all killed)
Conditions: 10 µM unless noted

`COc1ccc(C2c3[nH]c4ccc(Cl)cc4c3CCN2c2oc(CO)nc2C#N)cc1` (centres undefined) was tested. Which growth did it give?
The growth was 25.2%.

With `Cc1nn(-c2ccc(Br)cc2)c2nc3[nH]c(=O)[nH]c(=O)c3nc12` as the compound, how does the growth read?
Its growth is 116%.

`NC(=O)c1ccc(C2C3=C(CCCC3=O)OC3=C2C(=O)c2ccccc2C3=O)cc1` (centres undefined) was tested. Which growth did it give?
Its growth is -30.6% (active).

For `COc1cc(C2=Nc3c(N)nc(N)nc3NC(c3cccc(Nc4ccnc5cc(C(F)(F)F)ccc45)c3)C2)cc(OC)c1OC` (centres undefined), which growth is on record?
Its growth is 68.1%.

Which growth does the source give for `O=C1C=CC(=O)c2c1nc1n2CCCC1` here?
Its growth is 90.2%.

`CS(=O)(=O)c1ccc(-c2nc3ccccn3c2/C=N/Nc2nc(-c3ccc(Br)cc3)cs2)cc1` was tested. Which growth did it give?
Its growth is 102%.

How did the growth turn out when `S=C1SCC(c2ccccc2)S1` (centres undefined) was run?
The growth was 99.6%.

With `CC/C(=C\c1ccc(OC)cc1)C(=O)c1ccc(OC)cc1` as the compound, how does the growth read?
The growth was 79.2%.

With `NS(=O)(=O)N(c1cc(C(F)(F)F)cc(C(F)(F)F)c1)C1CCN(Cc2ccc(C(F)(F)F)cc2)CC1` as the compound, how does the growth read?
The growth was -42.5% (active).

Which growth does the source give for `COc1cc(/C=C/C(=O)c2c(C)nc3ccccc3c2/C=C/c2ccccc2)cc(OC)c1OC` here?
The growth was 7.7% (active).

With `C=CCN1C(=O)c2cccc3c(N4CCOCC4)ccc(c23)C1=O` as the compound, how does the growth read?
Its growth is -40% (active).

How did the growth turn out when `CCOC(=O)CC1CSC(N/N=C/c2ccc(F)c(Br)c2)=N1` (centres undefined) was run?
The growth was 116%.

How did the growth turn out when `CCN(CC)c1ccc2cc(NC(=O)OCCNC(=O)CCNC(=O)[C@H](CC(C)C)NC(=O)C(C)(C)NC(=O)C(C)(C)NC(=O)[C@H](CC(C)C)NC(=O)CCNC(=O)C(C)(C)NC(=O)[C@H](CC(C)C)NC(=O)CCNC(=O)[C@@](C)(CC)NC(=O)[C@H](C)NC(=O)CCNC(=O)C(C)(C)NC(=O)[C@H](C)NC(=O)[C@@H]3CCCN3C(=O)[C@@](C)(CC)NC(=O)[C@H](Cc3ccccc3)NC(=O)C3CCCN3C(=O)C(C)(C)NC(=O)C3CCCN3C(=O)C(C)(C)NC(C)=O)c(=O)oc2c1` (some centres undefined) was run?
Its growth is -83% (active).

How did the growth turn out when `N#Cc1nnn(-c2ccc(S(N)(=O)=O)cc2)c1NCC(=O)c1ccccc1` was run?
The growth was 96.7%.

`CCNC(=O)c1ccc2c(c1)nc(-c1ccc(Cl)cc1)n2-c1cc(C(C)(C)C)[nH]n1` was tested. Which growth did it give?
The growth was 32.8%.

How did the growth turn out when `COc1ccc(C(=O)N2C=Cc3ccccc3C2C#N)cc1` (centres undefined) was run?
Its growth is 82.9%.

For `NC(=S)N/N=C/c1ccc(OC(=O)COc2ccccc2)cn1`, which growth is on record?
The growth was 29.7%.

Which growth does the source give for `OC(CCN1CCCCC1)(c1ccccc1)c1ccccc1` here?
The growth was 101%.

How did the growth turn out when `COc1ccc2nc3cc(Cl)ccc3c(NCCN)c2c1` was run?
Its growth is -61.6% (active).

How did the growth turn out when `CCCCCCCCCCNC(=O)CI` was run?
The growth was -40.5% (active).

Which growth does the source give for `CC(=O)c1ccc2c(c1)CCc1ccccc1-2` here?
Its growth is 94.9%.

With `COC1=CC(=O)c2ccccc2C1=O` as the compound, how does the growth read?
Its growth is 32.7%.

How did the growth turn out when `CC(=O)[C@@H]1CCC=C2CC[C@]3(C)[C@@H](CC[C@@H]4[C@@]5(C)CCCNC(C)(C)[C@@H]5CC[C@]43C)[C@H]21` was run?
The growth was -77.9% (active).

`COc1cc(/C=C2\Oc3cc(OCC(=O)c4ccccc4)ccc3C2=O)cc(OC)c1OC` was tested. Which growth did it give?
Its growth is 97%.

`Cc1ccc2cc3c(N)c4c(C)ccc(C)c4nc3nc2c1` was tested. Which growth did it give?
The growth was 29.9%.

`CC(C)NC(=O)N/C=C(\C#N)C(N)=O` was tested. Which growth did it give?
Its growth is 93.6%.

With `COc1cc(-c2ccc3ncnc(NCc4ccccc4)c3c2)cnc1OC` as the compound, how does the growth read?
The growth was 15.8%.

With `COC(=O)[C@]1(C)CCC[C@]2(C)[C@H]3C[C@H]4C(C(C)C)=C[C@]3(CC[C@H]21)[C@H]1[C@@H]4[C@@H](OCCC#N)CC[C@@H]1OCCC#N` as the compound, how does the growth read?
Its growth is -6.32% (active).

With `CCCCOc1ccc(Nc2cc(Cl)ccc2C(=O)O)cn1` as the compound, how does the growth read?
The growth was 99.6% and 103%.

With `NC(CSC(c1ccccc1)(c1ccccc1)c1ccccc1)C(=O)NCC(=O)O` (centres undefined) as the compound, how does the growth read?
The growth was 55%.

With `CC1=NN(c2nc(-c3ccc(Cl)cc3)c(C#N)c(N3CCOCC3)n2)C(=O)C1` as the compound, how does the growth read?
The growth was 98.3%.

With `O=c1cc(-c2ccccc2)nc(SCc2nc3cc(Cl)c(Cl)cc3[nH]2)[nH]1` as the compound, how does the growth read?
Its growth is 116%.

With `O=S(=O)(Nc1cc(Cl)cc(Cl)c1)c1ccc(-c2cnc(C3CC3)o2)cc1` as the compound, how does the growth read?
The growth was 2.06% (active).

Which growth does the source give for `CCOc1ccc2c(c1)CN(Cc1ccc(Cl)cc1)CO2` here?
The growth was 57.2%.

`CCCOC(=O)Nc1nc2ccc(SCC)cc2s1` was tested. Which growth did it give?
Its growth is 46.2%.

Which growth does the source give for `CCCCCCCCCCCCCCCCCCSC(=N)N` here?
Its growth is 67.8%.

`CC(C)COC(=O)COC(=O)OCCOCCOC(=O)OCC(=O)OCC(C)C` was tested. Which growth did it give?
The growth was 105%.

`COc1ccc(/C(=C/c2cc(OC)c(OC)cc2[N+](=O)[O-])C(=O)O)cc1` was tested. Which growth did it give?
The growth was 111%.

`C/C(=C\C(=O)c1ccc(Cl)cc1)c1ccc(Cl)cc1` was tested. Which growth did it give?
Its growth is 5.65% (active).
